For assay [1], the target named is Lysosomal acid glucosylceramidase (Homo sapiens) (UniProt P04062). The experiment in a line: Glucocerebrosidase-p2 (AID 348; in the data active = potency below about 10 µM; also: potency is read from the fitted curve at half-maximal effect). The following applies: purified GBA, blue fluorogenic substrate, 40 min. Put shortly:
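Compounds titrated from 0.6 nM upwards against 0.2 nM enzyme in pH 5.9 citric acid/KH2PO4, taurocholate, tween-20; blue fluorogenic substrate 80 uM, 40 min room temperature, stopped and read Ex 365/Em 440 for AC50.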

Assay [2] can be described thus: AP1 Signaling Pathway (AID 357; active = well fitted curve in either direction with a large enough effect, not every such curve was filed as active;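 also: ME-180 reporter cells stimulated with EGF at its EC50 level; % is scaled to controls: 0 for no effect and ±100 for the full control effect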). The following applies: ME-180 AP-1-bla reporter, EGF-induced, beta-lactamase ratio, 5 h. Put shortly: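 Titration-series screen for positive or negative modulators of EC50 EGF-induced signaling in ME-180 cells carrying an AP-1-driven beta-lactamase reporter. After 5 hours at 37 degrees Celsius, CCF4 460nm/530nm emission ratio gave %Activity; AC50 values derived.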

Assay [3] addresses Cytochrome P450 1A2 (Homo sapiens) (UniProt P05177). Nature of the assay: p450-cyp1a2 (AID 410; calls by dose curve). Put shortly: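 Inhibition was calculated relative to 57 uM furafylline (full inhibition). The reaction used human CYP1A2 at 20nM with Luciferin-ME at its Km, 100uM, driven by an NADPH-regenerating system for 60 min at room temperature.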
The nature of assay [4]: NFAT Signaling Pathway (AID 444; active = well fitted curve in either direction with a large enough effect, not every such curve was filed as active;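 also: carbachol stimulus at about its EC50 of 1 µM final; % is scaled to controls: 0 for no effect and ±100 for the full control effect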). As to conditions: Jurkat NFAT-bla M1, carbachol, beta-lactamase ratio, 5 h. Summed up: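 Jurkat cells carrying an NFAT-driven β-lactamase reporter and co-transfected muscarinic M1 receptor were treated with compound plus carbachol (1 uM final, an EC50 level) for 5 h at 37 °C. CCF4 loading followed for 1 h at RT; 460/530 nm ratio gave %activity.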

Assay [5] can be described thus: Stat Signaling Pathway (AID 446; active = well fitted curve in either direction with a large enough effect, not every such curve was filed as active;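 also: ME-180 cervical cancer cells given 40 pM IL-6 alongside compound; SIE-controlled beta-lactamase reporter measured as 460/530 nm FRET emission ratio; % is scaled to controls: 0 for no effect and ±100 for the full control effect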). The following applies: ME-180 SIE beta-lactamase reporter, IL-6 stimulated, 5 h; at 7.69 µM (top of the series). Put shortly: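 ME-180 cells carrying a SIE-driven beta-lactamase reporter are stimulated with 40 pM IL-6 for 5 h at 37C in the presence of compound. The 460/530 nm FRET substrate ratio is read after 2.5 h at RT. Data are normalised to 300 pM IL-6 and to 125 nM JAK inhibitor controls.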

Assay [6] addresses Glucocorticoid receptor (Homo sapiens) (UniProt P04150). Nature of the assay: GR-GFP Redistribution (AID 450;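 active = compounds whose dose series gives a full or clear partial fitted curve of increased nuclear translocation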; also: potency is read from the fitted curve at half-maximal effect). The following applies: U2OS GR-GFP nuclear translocation, laser cytometry, 2 h.
For assay [7] the target is unchanged. The experiment in a line: GR-EFC Redistribution (AID 451; calls by dose curve; also: potency is read from the fitted curve at half-maximal effect). The following applies: CHO-K1 GR-EFC translocation, beta-gal luminescence, 2 h. Put shortly:
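CHO-K1 cells stably expressing nuclear-localized β-gal enzyme acceptor and GR fused C-terminally to the enzyme donor fragment; ligand-driven nuclear translocation restores β-gal by complementation. Compounds titrated up to 46 uM final, 2 h at 37 °C; luminescence read.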

In assay [8] the target is Mitogen-activated protein kinase 10 (Mus musculus) (UniProt Q61831). Nature of the assay: JNK3 AlphaScreen Assay (AID 530; active = well fitted curve in either direction with a large enough effect, not every such curve was filed as active;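 also: kinase came from lysate of stimulated human HepG2 cells; signal reports phosphorylation of biotinylated GST-cJun 1-79 at Ser73 with 10 µM ATP; % is scaled to controls: 0 for no effect and ±100 for the full control effect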). Summed up: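 JNK3 came from HepG2 lysates pre-activated with IL-1beta and TNF-alpha and phosphorylated biotinylated GST-cJun (1-79) at 10 uM ATP, pH 7.6, room temperature. Compounds were titrated. AlphaScreen signal used anti-phospho-cJun (Ser73) antibody.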
(Alpha assays give light when donor and acceptor beads are brought close together.)

The target of assay [9] is 3',5'-cyclic-AMP phosphodiesterase 4B (Homo sapiens) (UniProt Q07343). Nature of the assay: qHTS Assay for Inhibitors of PDE-IV (AID 607; active = well fitted activation curve with a large enough effect in the main read-out, with a control signal flat, not every such curve was filed as active; also: % of control where 0% means no effect). Summed up: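 HEK293 ACTOne cells with CNG channel (1000/well), endogenous PDE4; membrane potential dye, compounds up to 22.9 uM final. Fluorescence Ex 535/Em 590; RO 20-1724 (100 uM final) as reference.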
(In general: qHTS replaces the single test concentration by a dilution series.)

The target of assay [10] is Cytochrome P450 2C19 (Homo sapiens) (UniProt P33261). The experiment in a line: qHTS Assay for Inhibitors and Substrates of Cytochrome P450 2C19 (AID 899). Also: % is scaled to controls: 0 for no effect and ±100 for the full control effect; nearly all actives have a fitted effect of over 60% in size. Put shortly: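 NADPH-dependent conversion of Luciferin-H EGE (10uM, at KM) by 5nM enzyme in 50mM KPO4, 60 min at 37C following 10 min compound preincubation. Stopped with luciferin detection buffer; luminescence read after 20 min.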

The test system of assay [11] is Zika virus NS2B-NS3 protease. Nature of the assay: Primary screen GU AMC qHTS for Zika virus inhibitors (AID 1347154).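 Also: 0% = no-inhibitor control and -100% = no-enzyme control; nearly all actives have a fitted effect of over 70% in size.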 Put shortly:
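Unlinked Zika NS2B hydrophilic domain/NS3 protease domain noncovalent complex (25 nM final) in 10 mM Tris-HCl pH 8.0, 0.01% Tween 20, with AMC peptide substrate. Fluorescence (ex 340, em 450 nm) change over 15 min, room temperature; percent inhibition fitted to 4-parameter Hill equation.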

The target of assay [12] is Rap guanine nucleotide exchange factor 4 (Homo sapiens) (UniProt Q8WZA2). The experiment in a line: Confirmatory qHTS for antagonist of cAMP-regulated guanine nucleotide exchange factor 4 (EPAC2) (AID 1645885). Also: potency is read from the fitted curve at half-maximal effect; nearly all actives have a fitted effect of over 25% in size.
Assay [13] deals with DNA dC->dU-editing enzyme APOBEC-3G (Homo sapiens) (UniProt Q9HC16). The experiment in a line: qHTS for inhibitors of Vif-A3G interactions: Validation (AID 588379). Also: 0% is about no effect. Put shortly:
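HeLa cells stably expressing Vif and A3G-eYFP, 700 cells/well, incubated overnight at 37 deg C, then exposed to compound overnight at 37 deg C. Inhibition of Vif-mediated degradation read as increased yellow fluorescence (Ex 488/Em 500-530) by laser-scanning cytometry.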

The target of assay [14] is Guanine nucleotide-binding protein G(i) subunit alpha-1 (Homo sapiens) (UniProt P63096). The experiment in a line: qHTS Assay for Inhibitors of RGS12 GoLoco Motif Activity (Green Fluorophore) (AID 879).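 Also: 0% = labeled peptide with Gαi1 and full inhibition = labeled peptide alone without protein; negative values mean loss of peptide binding seen as reduced polarization.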 Put shortly: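 Fluorescence polarization assay: 50 nM Gαi1 with 10 nM FITC-labeled RGS12 GoLoco peptide in 10 mM Tris pH 7.5, 150 mM NaCl, 0.1 mM GDP, 0.05% NP40, 10 min at room temperature with compound.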

Assay [15] in a line: qHTS Assay for Identification of Small Molecule Antagonists for NFkB Signaling Pathway (AID 895; active = well fitted inhibition curve with a large enough effect in the signal ratio, with a control signal flat, not every such curve was filed as active; the % refers to the signal ratio; also: potency is read from the fitted curve at half-maximal effect). Summed up:
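NFkB-bla ME-180 cervical carcinoma cells with beta-lactamase reporter under NFkB response element; compounds added, then TNF alpha at 10 pM final (EC50), 5 h at 37 C. LiveBLAzer substrate 2 h, room temperature; emission 460/530 nm at 405 nm excitation.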

The nature of assay [16]: Confirmation and Secondary Assay for Modulators of Hemoglobin Beta Chain Splicing at IVS2 654 locus (AID 910). Also: % of control where 0% means no effect. Put shortly:
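HeLa cells stably carrying EGFP interrupted by mutant beta-globin IVS2-654 intron (CMV-driven) were treated with compound for 2 days at 37C; corrected splicing was scored as total peak GFP intensity per well (488 nm excitation, 500-520 nm emission).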

Assay [17] is described as follows: Confirmation and Secondary Assay for Modulators of Hemoglobin Beta Chain Splicing at IVS2 705 locus (AID 930).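 Also: HeLa cells stably expressing the EGFP-705 splicing reporter; GFP fluorescence per well restored by corrected splicing of the IVS2-705 intron in EGFP; % of control where 0% means no effect.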 Put shortly: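 HeLa cells stably carrying EGFP interrupted by mutant beta-globin intron 2 (IVS2-705) treated 2 days at 37C with compound; 500 nM antisense PNA as control. Correct splicing read as total peak GFP intensity per well by laser-scanning cytometry.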

The target in assay [18] is Muscarinic acetylcholine receptor M1 (Rattus norvegicus) (UniProt P08482). The experiment in a line: qHTS Assay for Antagonists of Acetylcholine Muscarinic M1 Receptor: Measurement of IP-One Response (AID 944). Also: nearly all actives have a fitted effect of over 75% in size. Summed up:
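Steps: plate transfected CHO-M1 cells overnight; add test compound, 10 min; add carbachol (200 nM, EC80) in stimulation buffer with LiCl; incubate 30 min; add labelled IP1 tracer and anti-IP1 antibody in lysis buffer; read HTRF after 10 min.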

In assay [19] the target is Pyruvate kinase (Leishmania mexicana) (UniProt Q27686). The experiment in a line: qHTS Validation Assay for Inhibitors of Leishmania Mexicana Pyruvate Kinase (AID 945).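 Also: 0% = DMSO only neutral control wells.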 Summed up: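 Eight-point qHTS titrations in triplicate, data normalized to DMSO neutral control. Reaction: 0.2 nM LmPYK E451W mutant, 0.5 mM PEP, 0.1 mM ADP, 7 mM MgCl2, pH 7.2, one hour at room temperature; luminescent ATP detection.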

The target in assay [20] is Pyruvate kinase PKM (Homo sapiens) (UniProt P14618). Nature of the assay: qHTS Assay for Activators of Human Muscle Pyruvate Kinase (AID 954; active = well fitted curve in the direction sought with a large enough effect, not every such curve was filed as active;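 also: 0% = uninhibited enzyme and -100% = no enzyme or full thiadiazolimine inhibition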). Summed up: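 Purified human PKM2 (0.1 nM) with 0.5 mM PEP (Km) and 0.1 mM ADP in 50 mM imidazole pH 7.2, KCl, MgCl2, 1 h at room temperature; ATP formed read by coupled luciferase luminescence. Normalized to no-enzyme/110 uM thiadiazolimine inhibition; 0.3 nM enzyme column for activation.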

The target of assay [21] is Alpha-galactosidase A (Homo sapiens) (UniProt P06280). The experiment in a line: Counterscreen for Glucocerebrosidase Inhibitors: qHTS Assay for Human alpha-Galactosidase at pH 4.5 (AID 992). Also: 0% is about no effect. Summed up: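 Human enzyme (2 nM) with 80 uM 4-methylumbelliferyl alpha-D-galactopyranoside in 50 mM citric acid, 0.005% Tween-20, pH 4.5, 20 min at room temperature. Compounds 0.7 nM–77 uM; fluorescence Ex 365/Em 440 after pH 10 stop; AC50 from Hill fits.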

The target in assay [22] is Rap guanine nucleotide exchange factor 3 (Homo sapiens) (UniProt O95398). Nature of the assay: Confirmatory qHTS for agonist of cAMP-regulated guanine nucleotide exchange factor 3 (EPAC1) (AID 1645881).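 Also: EPAC1 catalysed release of BODIPY-GDP from Rap1B seen as fluorescence loss; 100% = effect of cAMP agonist control; nearly all actives have a fitted effect of over 75% in size.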
The target of assay [23] is Rap guanine nucleotide exchange factor 4 (Homo sapiens) (UniProt Q8WZA2). Nature of the assay: Confirmatory qHTS for agonist of cAMP-regulated guanine nucleotide exchange factor 4 (EPAC2) (AID 1645884).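 Also: nucleotide exchange releases bodipy-GDP from Rap1 and this lowers its fluorescence; % is scaled to controls: 0 for no effect and ±100 for the full control effect; nearly all actives have a fitted effect of over 65% in size.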

Values without a mark were called inactive. Records with an inconclusive call do not appear. Active and inactive are the calls of the source. Unless noted, calls follow the shape of the dose curve; as a rule, active = well fitted curve in the direction sought with a large enough effect; inconclusive = small, poorly fitted or top-dose-only effect, or another doubt; inactive = no such curve, though single readings can be large; an effect the other way counts as inactive or inconclusive. Bounds are passed on as bounds.

Sequence of 3',5'-cyclic-AMP phosphodiesterase 4B (Homo sapiens) (Q07343 whole entry, looked up): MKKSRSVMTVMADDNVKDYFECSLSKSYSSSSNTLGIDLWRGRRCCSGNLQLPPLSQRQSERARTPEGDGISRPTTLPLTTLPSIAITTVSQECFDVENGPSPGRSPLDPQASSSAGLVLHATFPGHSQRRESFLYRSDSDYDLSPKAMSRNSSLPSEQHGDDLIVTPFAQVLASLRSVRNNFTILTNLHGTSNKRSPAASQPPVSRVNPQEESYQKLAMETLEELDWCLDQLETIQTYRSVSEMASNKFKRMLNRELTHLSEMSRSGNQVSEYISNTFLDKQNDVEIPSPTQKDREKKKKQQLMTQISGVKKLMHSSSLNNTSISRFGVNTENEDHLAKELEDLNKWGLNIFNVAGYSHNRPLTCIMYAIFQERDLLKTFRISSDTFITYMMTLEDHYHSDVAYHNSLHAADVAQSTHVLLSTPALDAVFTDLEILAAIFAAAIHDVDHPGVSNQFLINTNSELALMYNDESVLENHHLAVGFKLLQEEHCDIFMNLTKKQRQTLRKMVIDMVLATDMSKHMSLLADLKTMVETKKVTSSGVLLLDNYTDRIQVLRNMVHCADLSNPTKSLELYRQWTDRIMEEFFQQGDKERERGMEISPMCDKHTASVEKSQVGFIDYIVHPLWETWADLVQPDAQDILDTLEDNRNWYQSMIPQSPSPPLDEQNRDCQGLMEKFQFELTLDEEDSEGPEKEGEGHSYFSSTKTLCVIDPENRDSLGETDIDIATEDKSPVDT
Sequence of Glucocorticoid receptor (Homo sapiens) (P04150 whole entry, looked up): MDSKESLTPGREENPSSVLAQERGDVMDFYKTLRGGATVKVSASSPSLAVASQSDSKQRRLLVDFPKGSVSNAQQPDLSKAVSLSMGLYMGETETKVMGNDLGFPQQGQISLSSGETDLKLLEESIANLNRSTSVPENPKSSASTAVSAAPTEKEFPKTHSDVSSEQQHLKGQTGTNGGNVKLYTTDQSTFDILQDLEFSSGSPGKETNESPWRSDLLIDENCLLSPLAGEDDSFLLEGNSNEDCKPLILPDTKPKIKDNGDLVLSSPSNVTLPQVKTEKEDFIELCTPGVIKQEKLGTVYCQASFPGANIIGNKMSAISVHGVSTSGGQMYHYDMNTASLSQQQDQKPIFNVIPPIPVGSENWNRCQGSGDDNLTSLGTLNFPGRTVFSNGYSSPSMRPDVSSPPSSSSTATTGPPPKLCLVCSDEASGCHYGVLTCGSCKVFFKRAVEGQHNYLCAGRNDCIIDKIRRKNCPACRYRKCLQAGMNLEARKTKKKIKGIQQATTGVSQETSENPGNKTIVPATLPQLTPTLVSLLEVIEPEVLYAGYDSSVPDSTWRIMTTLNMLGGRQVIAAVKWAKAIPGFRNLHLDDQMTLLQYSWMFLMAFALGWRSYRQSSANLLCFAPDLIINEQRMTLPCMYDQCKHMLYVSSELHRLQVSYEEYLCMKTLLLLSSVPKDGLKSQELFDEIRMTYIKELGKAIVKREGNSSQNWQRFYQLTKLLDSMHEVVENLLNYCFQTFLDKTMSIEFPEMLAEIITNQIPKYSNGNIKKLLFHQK
Sequence of Cytochrome P450 1A2 (Homo sapiens) (P05177 whole entry, looked up): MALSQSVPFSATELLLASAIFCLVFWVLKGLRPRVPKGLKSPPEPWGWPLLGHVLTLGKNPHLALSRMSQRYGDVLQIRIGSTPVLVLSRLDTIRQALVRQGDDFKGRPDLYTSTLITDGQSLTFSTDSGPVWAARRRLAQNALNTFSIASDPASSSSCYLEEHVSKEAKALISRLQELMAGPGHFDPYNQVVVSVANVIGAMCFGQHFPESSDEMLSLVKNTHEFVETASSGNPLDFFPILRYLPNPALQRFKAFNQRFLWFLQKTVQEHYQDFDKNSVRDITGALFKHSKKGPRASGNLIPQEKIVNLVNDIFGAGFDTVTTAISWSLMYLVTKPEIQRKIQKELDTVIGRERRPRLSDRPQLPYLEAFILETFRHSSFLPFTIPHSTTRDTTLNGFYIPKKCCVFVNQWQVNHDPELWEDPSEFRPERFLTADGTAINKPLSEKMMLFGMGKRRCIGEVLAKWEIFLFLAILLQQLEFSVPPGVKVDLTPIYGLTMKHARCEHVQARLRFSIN
Sequence of DNA dC->dU-editing enzyme APOBEC-3G (Homo sapiens) (Q9HC16 whole entry, looked up): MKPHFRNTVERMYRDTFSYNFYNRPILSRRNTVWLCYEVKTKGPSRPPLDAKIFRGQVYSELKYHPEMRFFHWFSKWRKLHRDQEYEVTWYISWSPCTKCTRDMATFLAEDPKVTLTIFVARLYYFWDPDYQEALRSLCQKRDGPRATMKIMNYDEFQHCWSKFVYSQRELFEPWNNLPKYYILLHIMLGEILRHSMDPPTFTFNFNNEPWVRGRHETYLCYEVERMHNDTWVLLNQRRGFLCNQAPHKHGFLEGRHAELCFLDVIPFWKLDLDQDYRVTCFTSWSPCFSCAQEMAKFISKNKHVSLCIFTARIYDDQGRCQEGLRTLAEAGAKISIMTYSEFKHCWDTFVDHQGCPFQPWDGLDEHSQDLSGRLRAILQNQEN
Sequence of Rap guanine nucleotide exchange factor 4 (Homo sapiens) (Q8WZA2 whole entry, looked up): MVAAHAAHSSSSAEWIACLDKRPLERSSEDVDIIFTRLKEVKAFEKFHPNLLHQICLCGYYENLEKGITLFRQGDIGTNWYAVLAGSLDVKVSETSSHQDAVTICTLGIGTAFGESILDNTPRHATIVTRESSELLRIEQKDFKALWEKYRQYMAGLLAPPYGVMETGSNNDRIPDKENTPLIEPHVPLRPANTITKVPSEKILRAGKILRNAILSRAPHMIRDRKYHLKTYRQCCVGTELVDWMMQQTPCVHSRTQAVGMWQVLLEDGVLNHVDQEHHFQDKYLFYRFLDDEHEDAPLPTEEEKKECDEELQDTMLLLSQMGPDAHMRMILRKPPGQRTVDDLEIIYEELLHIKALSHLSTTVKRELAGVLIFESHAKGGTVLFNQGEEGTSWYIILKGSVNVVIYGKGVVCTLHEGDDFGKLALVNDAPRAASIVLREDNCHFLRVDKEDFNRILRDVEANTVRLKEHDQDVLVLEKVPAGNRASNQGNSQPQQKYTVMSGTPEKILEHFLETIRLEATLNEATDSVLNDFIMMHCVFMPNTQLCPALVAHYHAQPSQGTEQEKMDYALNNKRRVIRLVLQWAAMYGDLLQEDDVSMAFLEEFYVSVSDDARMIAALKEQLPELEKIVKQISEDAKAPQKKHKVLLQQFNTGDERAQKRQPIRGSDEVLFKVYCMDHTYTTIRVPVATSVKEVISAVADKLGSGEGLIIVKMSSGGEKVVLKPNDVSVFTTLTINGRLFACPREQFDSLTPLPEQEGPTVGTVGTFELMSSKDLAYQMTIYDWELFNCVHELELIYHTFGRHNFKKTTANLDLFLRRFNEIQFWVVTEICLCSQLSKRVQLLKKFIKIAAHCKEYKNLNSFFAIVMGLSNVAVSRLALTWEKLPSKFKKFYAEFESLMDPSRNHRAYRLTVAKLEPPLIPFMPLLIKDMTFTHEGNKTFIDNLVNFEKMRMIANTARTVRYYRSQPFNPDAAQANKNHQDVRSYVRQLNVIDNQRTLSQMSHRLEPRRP
Sequence of Muscarinic acetylcholine receptor M1 (Rattus norvegicus) (P08482 whole entry, looked up): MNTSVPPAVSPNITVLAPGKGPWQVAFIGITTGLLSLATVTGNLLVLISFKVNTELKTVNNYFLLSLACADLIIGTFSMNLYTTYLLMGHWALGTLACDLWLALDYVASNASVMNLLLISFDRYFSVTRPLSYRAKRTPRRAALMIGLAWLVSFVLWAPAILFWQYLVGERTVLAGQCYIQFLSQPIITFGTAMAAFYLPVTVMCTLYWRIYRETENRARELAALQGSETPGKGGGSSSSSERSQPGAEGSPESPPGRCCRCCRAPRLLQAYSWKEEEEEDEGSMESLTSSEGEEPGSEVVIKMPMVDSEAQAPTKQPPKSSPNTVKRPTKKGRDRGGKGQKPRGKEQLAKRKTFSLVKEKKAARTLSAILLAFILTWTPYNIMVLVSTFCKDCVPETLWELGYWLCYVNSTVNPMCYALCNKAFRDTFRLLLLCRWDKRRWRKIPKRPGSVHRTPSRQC
Sequence of Guanine nucleotide-binding protein G(i) subunit alpha-1 (Homo sapiens) (P63096 whole entry, looked up): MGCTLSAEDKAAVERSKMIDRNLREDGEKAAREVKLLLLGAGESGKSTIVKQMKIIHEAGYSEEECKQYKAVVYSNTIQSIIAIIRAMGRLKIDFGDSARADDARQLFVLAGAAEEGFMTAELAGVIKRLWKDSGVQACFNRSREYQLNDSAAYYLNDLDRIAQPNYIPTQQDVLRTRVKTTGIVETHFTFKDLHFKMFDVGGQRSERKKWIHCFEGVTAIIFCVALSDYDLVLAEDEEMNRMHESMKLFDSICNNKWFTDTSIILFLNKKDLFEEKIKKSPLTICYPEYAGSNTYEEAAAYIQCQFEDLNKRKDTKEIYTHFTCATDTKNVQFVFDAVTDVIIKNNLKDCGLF
Sequence of Lysosomal acid glucosylceramidase (Homo sapiens) (P04062 whole entry, looked up): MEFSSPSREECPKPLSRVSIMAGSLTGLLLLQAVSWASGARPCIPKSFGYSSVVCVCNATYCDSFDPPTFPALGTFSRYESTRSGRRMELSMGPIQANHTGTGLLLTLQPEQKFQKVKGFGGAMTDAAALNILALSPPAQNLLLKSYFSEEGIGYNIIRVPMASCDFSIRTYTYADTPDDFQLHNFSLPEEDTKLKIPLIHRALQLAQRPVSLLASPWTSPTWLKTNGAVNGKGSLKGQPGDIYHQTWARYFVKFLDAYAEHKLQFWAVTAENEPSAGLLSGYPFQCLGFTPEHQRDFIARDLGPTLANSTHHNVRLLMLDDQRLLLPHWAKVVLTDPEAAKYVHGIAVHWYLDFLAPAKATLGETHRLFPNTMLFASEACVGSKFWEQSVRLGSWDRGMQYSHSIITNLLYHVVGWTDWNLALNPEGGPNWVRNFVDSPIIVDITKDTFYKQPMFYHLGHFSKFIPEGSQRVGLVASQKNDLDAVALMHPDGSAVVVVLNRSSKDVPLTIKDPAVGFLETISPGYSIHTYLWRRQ

Regarding `C[C@@H](C[C@H](N)C(=O)O)C(=O)O`, the values for the Potency in [1], in assay [6] and in [7] were over 11.4 µM, over 46 µM and over 9.22 µM, respectively. The activity change, negative = inhibition is -5.85% in assay [2] (at 7.69 µM (top of the series)), -18.7% [at 11.4 µM] in assay [3], 21.8% in assay [4] (at 7.69 µM (top of the series)) and -4.43% [at 11.4 µM] in assay [8]. For the same compound, the activity, negative = inhibition is 15.7% in assay [5] and 46.1% [at 11.4 µM] in assay [10]. In addition, the Potency entry in assay [9] and in assay [11] was “inactive” in each case.
With `C/C=C\C[C@@H](C)[C@@H](O)[C@H]1C(=O)N[C@@H](CC)C(=O)N(C)CC(=O)N(C)[C@@H](CC(C)C)C(=O)N[C@@H](C(C)C)C(=O)N(C)[C@@H](CC(C)C)C(=O)N[C@@H](C)C(=O)N[C@H](C)C(=O)N(C)[C@@H](CC(C)C)C(=O)N(C)[C@@H](CC(C)C)C(=O)N(C)[C@@H](C(C)C)C(=O)N1C`, the Potency entry in [8] and in assay [11] was “inactive” throughout. Also, the Potency in assay [12] is 24.8 µM (active).
On to `N[C@@H](Cn1ccc(=O)n(Cc2ccccc2C(=O)O)c1=O)C(=O)O`, for which the Potency result in assay [3], in assay [8], in [9], in [13] and in assay [11] was “inactive” each time. Besides, the Potency in assay [6] and in assay [7] was over 46 µM each time.
For the compound `COCCOC(=O)C1=C(C)NC(C)=C(C(=O)OC(C)C)[C@@H]1c1cccc([N+](=O)[O-])c1`, the figures for the activity change, negative = inhibition in assay [2] (at 38 µM (top of the series)) and in assay [4] (at 38 µM (top of the series)) were -20.1% and -10.3%, respectively. For the same compound, the Potency in assay [6] was over 46 µM; in assay [7], over 46 µM; in assay [15], 7.08 µM (active). The Potency result in assay [9], in assay [18], in assay [19], in assay [13] and in assay [11] was “inactive” each time. For the same compound, the compound was called inactive in assay [14], in assay [16], in assay [17], in [20], in assay [21] and in [22]. Further, in assay [23], the call was inactive.

(Values after PubChem BioAssay (NCATS).)
